# Only some compounds are listed: those with a hit (about 3% of all), similar ones and a draw of the others.
# 5HT1a antag: 5-HT1a (human) receptor antagonism; P08908; CHO 5-HT1a Ga15 NFAT-bla reporter, antagonist mode; inhibition, % at 10 µM; hit rate 0.68% among 62,000;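 active means inhibition above the mean of all tested compounds plus 3 SD, cut at about 43% in these data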;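 further: receptor stimulated by 5-CT agonist at 100 nM near EC80; beta-lactamase reporter measured by ratiometric fluorescence of a cleavable substrate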
# Target sequence (P08908 whole entry, looked up): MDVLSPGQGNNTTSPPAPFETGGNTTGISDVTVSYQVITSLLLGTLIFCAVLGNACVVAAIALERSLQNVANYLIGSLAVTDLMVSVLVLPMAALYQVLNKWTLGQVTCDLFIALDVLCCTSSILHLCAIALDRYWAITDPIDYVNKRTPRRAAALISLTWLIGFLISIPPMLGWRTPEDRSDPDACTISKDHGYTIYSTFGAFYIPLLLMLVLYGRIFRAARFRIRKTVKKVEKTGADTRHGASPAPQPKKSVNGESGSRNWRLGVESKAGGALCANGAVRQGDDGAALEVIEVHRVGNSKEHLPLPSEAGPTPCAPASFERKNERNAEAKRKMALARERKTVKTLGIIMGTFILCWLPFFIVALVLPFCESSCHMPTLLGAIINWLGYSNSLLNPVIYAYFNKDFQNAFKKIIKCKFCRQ
# HTR1E agonist: agonists of human 5-HT1E serotonin receptor | P28566 | CHO 5-HT1E Ga15 NFAT-bla reporter, FRET; 0% DMSO wells, 100% control agonist wells | activation, % at 6 µM | hit rate 0.69% among 65,000;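 active means activation above a set limit, the screen-wide mean activation plus 3 SD, cut at about 8.5% in these data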;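 further: 100% = positive control agonist at 1 µM giving full maximal response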
# Her2 expr inh: lowers expression of human Her2 kinase | hit rate 0.69% among 65,000 | SKBR-3 HER2 protein level, AlphaScreen, 18-24 h; active compounds read low | HER2 level % of control, % at 10 µM | P04626;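 active means HER2 level under 5% of the carrier-only control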;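 further: 100% = DMSO carrier and 0% = 500 nM PU-H71 HSP90 inhibitor; lower value means stronger loss of Her2 protein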
# 5HT1a ag: agonists of human 5-HT1a serotonin receptor | P08908 | CHO 5-HT1a Ga15 NFAT-bla reporter, FRET ratio; 0% basal, 100% maximal reference agonist | activation, % at 10 µM | hit rate 0.56% among 65,000 | AID 567;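 active means activation above the screen-wide mean activation plus 3 SD, cut at about 19% in these data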;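 further: 0% = DMSO wells and 100% = 5-CT at EC100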
# 5HT1E antag: blocks the human 5-HT1E serotonin receptor; P28566; CHO 5-HT1E Ga15 NFAT-bla reporter, FRET, antagonist; inhibition, % at 6 µM; hit rate 0.99% among 65,000;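 active means inhibition above a set limit, the mean inhibition across every tested compound plus 3 SD, cut at about 29% in these data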;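 further: signal is the 460 over 535 nm emission ratio of beta-lactamase substrate; 0% = agonist plus DMSO wells and 100% = wells without agonist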
# Active calls of the source: *; . = no result given.
SMILES,5HT1a antag,HTR1E agonist,Her2 expr inh,5HT1a ag,5HT1E antag
CCOc1ccccc1NC(=O)c1ccccc1-c1nc(-c2ccccc2)no1,45.6*,0.7,66.3,2.2,-13.8
CC1(C)CC(=O)c2cc(OCC(=O)NCCCN3CCN(c4ccccc4F)CC3)ccc2O1,27.7,9.6*,81.0,5.3,4.9
Cc1noc(C)c1COC(=O)c1cc(=O)[nH]c2ccccc12,-6.0,-0.1,89.2,-2.5,8.4
O=C(CN1CCN(C(c2ccccc2)c2ccccc2)CC1)N1CCOCC1,-14.1,-1.8,103.7,-0.9,-8.0
Cn1cc(/C=N/n2cnc3scc(-c4ccc(Cl)cc4)c3c2=O)c2ccccc21,71.1*,-0.6,89.3,-4.9,82.6*
CCn1c(C(=O)N2CCC(C(=O)NCc3cccs3)CC2)cc2sccc21,-3.3,0.7,78.2,-1.1,-17.1
Cn1c(=O)oc2cc(S(=O)(=O)NCCN3CCN(c4ccccc4F)CC3)ccc21,57.4*,0.1,92.3,-2.1,5.3
COc1ccc(C(C(=O)OC(C)CN(C)C)c2ccccc2)cc1 (configuration not stated),-5.2,-0.7,122.6,-2.5,2.1
CCC(=O)Oc1ccc(-c2nc(-c3cccnc3)no2)cc1,-16.1,0.9,71.7,3.4,-3.8
Cc1cc(NC(=O)CCCS(=O)(=O)c2nc(-c3cccs3)cc(C(F)(F)F)n2)no1,97.7*,0.9,-16.0*,-3.6,30.5*
CCOC(=O)CSc1nnc(CNC(=O)c2ccc(S(=O)(=O)N3CCCCC3)cc2)n1C,-13.9,-0.5,111.5,-3.8,-2.6
Cc1c[nH]c2cccc(OCC(O)CNC(C)(C)C)c12 (configuration not stated),82.5*,1.7,91.0,-3.3,0.8
COC(=O)c1sccc1NC(=O)CN1CCN(c2ccc(F)cc2)CC1,-1.2,0.0,116.8,-2.0,2.6
COc1ccccc1N1CCN(C(c2ccc(F)cc2)c2nnnn2C(C)C)CC1 (configuration not stated),42.6*,0.6,104.7,-3.3,6.6
CC(C)(C)OC(=O)N1CC2Cc3[nH]c(=O)ccc3C(C2)C1 (configuration not stated),-4.9,-0.9,79.2,-1.1,4.1
COc1ccc(C2=NOC(C(=O)NCc3ccc(F)cc3)C2)cc1OC (configuration not stated),33.5,-0.1,71.1,-2.4,69.8*
COc1ccc(-c2[nH]ncc2-c2ccc3c(c2)OCCO3)c(O)c1,44.4*,-0.3,32.9,-3.0,16.1
COc1cccc(OCC(=O)Nc2c(C(=O)Nc3ccc(OC)cc3OC)oc3ccccc23)c1,-62.5,-0.2,15.6,-0.7,-12.4
c1csc(-c2csc3nc(CN4CCOCC4)nc(NCc4ccc5c(c4)OCO5)c23)c1,51.6*,-0.3,93.0,-0.9,6.9
c1coc(CNc2ncnc3sc4c(c23)CCCCC4)c1,3.3,-0.2,77.0,-0.7,4.4
Fc1ccc(Cn2nnnc2CN2CCN(C3CCCC3)CC2)cc1,4.3,-0.6,156.8,-1.5,-6.9
CC(C)CCn1c(SCC(=O)OCn2nnc3ccccc3c2=O)nc2ccccc2c1=O,1.9,-0.5,111.6,-2.5,2.4
CCCCN(CC)Cc1ccc(CNC(=O)Nc2ccc(OC)cc2OC)o1,12.9,52.5*,79.6,-1.7,5.5
COC(=O)Cc1c(C)c2c(O)cc(C)cc2oc1=O,-4.3,-1.1,95.9,133.6*,-8.7
CCc1nn(C(C)C(=O)NCCN2CCN(c3cccc(C)c3C)CC2)c(=O)c2cc3occc3n12 (configuration not stated),40.5,62.1*,60.0,10.6,-5.7
SMILES,5HT1a antag,HTR1E agonist,Her2 expr inh,5HT1a ag,5HT1E antag
COCCn1cc(C(=O)N2CCC(C)CC2)c2c3ccccc3n(C)c2c1=O,17.7,-0.9,94.2,-4.0,6.2
CCN(CC)CC(O)Cn1c2ccccc2c2ccccc21 (configuration not stated),-8.7,3.7,64.4,0.8,1.7
Cc1ccnc(NC(=O)CCCOc2cc(=O)n(C)c3ccccc23)c1,65.7*,-0.9,17.5,0.0,19.6
O=C(c1ccco1)N1CCC(c2ccccc2)C1 (configuration not stated),-10.3,0.5,75.4,0.1,1.4
COc1cc(-c2nn3c(Cc4ccccc4)nnc3s2)cc(OC)c1OC,13.7,0.1,71.6,-0.3,30.6*
CC(C)C1N(c2ccccc2)C(N)=C(C#N)C1(C#N)C#N (configuration not stated),-6.3,0.3,77.7,2.4,33.3*
CC(C)C(OC(=O)c1cccs1)C(=O)NCc1cccs1 (configuration not stated),8.0,-1.0,97.0,-2.4,-1.5
CCOc1ccccc1NC(=O)CN(c1cc(C)cc(C)c1)S(=O)(=O)c1c(C)noc1C,3.0,-0.2,92.3,0.9,-9.5
Cc1ccccc1CS(=O)(=O)c1nnc([C@H](CC(C)C)NC(=O)OC(C)(C)C)o1,39.3,1.8,-13.9*,3.3,36.1*
Nc1nonc1C(=O)NCCNCc1cc(Br)ccc1OCc1ccc(F)cc1,49.4*,-0.3,86.1,-0.8,10.1
CCc1c(C)nc2cc(-c3ccc(OC)c(OC)c3)nn2c1N1CCCC1,15.2,0.2,48.8,1.2,31.3*
CC(C)C(OC(=O)CN1C(=O)COc2ccccc21)C(=O)NC1CCCC1 (configuration not stated),19.2,0.0,80.1,-5.9,-10.3
O=C(c1ccco1)N1CCN(C(=O)N2c3ccccc3Sc3ccccc32)CC1,58.5*,-0.6,37.3,-1.5,74.5*
N#Cc1c(-c2cccs2)cc(-c2cccnc2)nc1N,5.5,1.4,81.1,3.3,44.2*
Cc1sc2nc(CN3CCOCC3)nc(NS(=O)(=O)c3ccc4c(c3)OCCO4)c2c1C,0.9,1.0,81.0,-3.3,8.3
CCOc1ccc(N(CC(=O)Nc2ccccc2C)S(=O)(=O)c2c(C)noc2C)cc1,30.4,0.3,51.0,-0.3,46.3*
N#Cc1c(N)nc(SCC(=O)NCCc2ccccc2)c(C#N)c1-c1cccs1,.,1.5,114.7,12.3,12.9
O=C(c1c(Cl)cccc1Cl)N1CCN(c2ccccn2)CC1,8.6,-0.2,82.1,-0.3,-4.6
CCN1CCCC1CNC(=O)CSc1cc(=O)n(CC)c2ccccc12 (configuration not stated),0.7,0.1,104.9,-1.5,2.3
CCNc1c2c3c(cccc3n(C)c1=O)C(=O)c1ccccc1-2,11.0,31.7*,87.4,2.8,20.9
COc1ccc(-c2nc(C(N)=O)c3[nH]c(=O)n(-c4cccc(Cl)c4)c3n2)cc1OC,3.3,0.8,-11.8*,-0.4,16.2
O=C(Nc1ccon1)c1csc2ccccc12,17.0,-0.6,89.5,-7.8,-1.8
CCc1cc(=O)oc2cc(C)cc(O)c12,-4.9,0.1,103.5,-1.9,-9.1

# Bioassay records from PubChem.
